Results on seven compounds are retold here after PMC11062922 (Nature Chemical Biology, 2023).

Read-outs that look alike come from different tables or passages of the source.

Holding throughout (parameters): species or system human, MV4-11 + K-562 + COLO205 + SK-N-BE2 + OVCAR-8
For one assay, the system named is CLK1. As to conditions: read-out: apparent Kd; compound concentrations:100 nM and 1000 nM (sheet 'Samples'); n = 1.
A further assay concerns CLK4. The note with it: read-out: apparent Kd; compound concentrations:100 nM and 1000 nM (sheet 'Samples'); n = 1.
For a further assay, the system named is DYRK1A. As to conditions: read-out: apparent Kd; compound concentrations:100 nM and 1000 nM (sheet 'Samples'); n = 1.
The test system of a further assay is GSK3B. As to conditions: read-out: apparent Kd; compound concentrations:100 nM and 1000 nM (sheet 'Samples'); n = 1.
In the next assay the test system is CSNK1A1. The note with it: read-out: apparent Kd; compound concentrations: 100 nM and 1000 nM (sheet 'Samples'), CATDS: 5.98984637657098E-2; n = 1.
Another assay concerns CSNK1D. As to conditions: read-out: apparent Kd, n = 1.
The next assay relates to CSNK1E. The note with it: read-out: apparent Kd, n = 1.
The next assay deals with MAPK10. The note with it: read-out: apparent Kd, compound concentrations: 100 nM and 1000 nM (sheet 'Samples'), n = 1.
A further assay has as its system MAPK11. The note with it: read-out: apparent Kd; compound concentrations: 100 nM and 1000 nM (sheet 'Samples'), CATDS: 7.8830615244885299E-2; n = 1.
For the next assay, the system named is MAPK14. The note with it: read-out: apparent Kd, n = 1.
Another assay concerns MAPK8. As to conditions: read-out: apparent Kd; compound concentrations: 100 nM and 1000 nM (sheet 'Samples'), CATDS: 4.9540433468536101E-2; n = 1.
The subject of a further assay is MAPK9. As to conditions: read-out: apparent Kd, compound concentrations: 100 nM and 1000 nM (sheet 'Samples'), n = 1.
A further assay deals with NLK. The note with it: read-out: apparent Kd; compound concentrations: 100 nM and 1000 nM (sheet 'Samples'), CATDS: 7.7822094948188494E-2; n = 1.
The test system of a further assay is RIPK2. As to conditions: read-out: apparent Kd; compound concentrations: 100 nM and 1000 nM (sheet 'Samples'), CATDS: 6.8515245953885195E-2; n = 1.
The test system of another assay is RIPK3. The note with it: read-out: apparent Kd; compound concentrations: 100 nM and 1000 nM (sheet 'Samples'), CATDS: 4.8358331607940903E-2; n = 1.
Another assay deals with MAPKAPK2. As to conditions: read-out: apparent Kd; compound concentrations: 100 nM and 1000 nM (sheet 'Samples'), CATDS: 0.28890607877709801; n = 1.
Another assay concerns CLK2. The note with it: read-out: apparent Kd; compound concentrations: 100 nM and 1000 nM (sheet 'Samples'), CATDS: 1; n = 1.
For the next assay, the system named is CSNK2A1;CSNK2A3. As to conditions: read-out: apparent Kd; compound concentrations:100 nM and 1000 nM (sheet 'Samples'); n = 1.
For the next assay, the system named is FER. As to conditions: read-out: apparent Kd; compound concentrations:100 nM and 1000 nM (sheet 'Samples'); n = 1.
A further assay has as its system FES. The note with it: read-out: apparent Kd; compound concentrations:100 nM and 1000 nM (sheet 'Samples'); n = 1.
Another assay deals with GRK6. The note with it: read-out: apparent Kd; compound concentrations:100 nM and 1000 nM (sheet 'Samples'); n = 1.
Another assay has as its system IGF1R. The note with it: read-out: apparent Kd; compound concentrations: 100 nM and 1000 nM (sheet 'Samples'), CATDS: 0.29362976208520802; n = 1.
Another assay relates to INSR. The note with it: read-out: apparent Kd; compound concentrations:100 nM and 1000 nM (sheet 'Samples'); n = 1.
Another assay concerns PIM1. As to conditions: read-out: apparent Kd; compound concentrations:100 nM and 1000 nM (sheet 'Samples'); n = 1.
In another assay the test system is PIM2. The note with it: read-out: apparent Kd; compound concentrations:100 nM and 1000 nM (sheet 'Samples'); n = 1.
The subject of the next assay is TNK1. As to conditions: read-out: apparent Kd; compound concentrations:100 nM and 1000 nM (sheet 'Samples'); n = 1.
The subject of the next assay is NQO2. As to conditions: read-out: apparent Kd; compound concentrations: 100 nM and 1000 nM (sheet 'Samples'), CATDS: 0.189684513322773; n = 1.
A further assay concerns PIK3CD. The note with it: read-out: apparent Kd; compound concentrations: 100 nM and 1000 nM (sheet 'Samples'), CATDS: 0.41134743817449698; n = 1.
The next assay has as its system IARS. The note with it: read-out: apparent Kd; compound concentrations:100 nM and 1000 nM (sheet 'Samples'); n = 1.
In another assay the test system is NQO1. As to conditions: read-out: apparent Kd; compound concentrations:100 nM and 1000 nM (sheet 'Samples'); n = 1.
Setting [1] is: compound concentrations:100 nM and 1000 nM (sheet 'Samples').

For the compound `O=c1[nH]cc(-c2ccc(O)cc2)c2sc(-c3ccncc3)cc12` [GSK1033723A], the potency estimated from few doses in the assay with CLK1 was 471 nM; in the assay with CLK4 it was 148 nM; in the assay with DYRK1A, 1550 nM; in the assay on GSK3B it was 1220 nM.
Turning to `CN1CCC(n2cnc(-c3ccc(F)cc3)c2-c2ccnc(Nc3ccccc3)n2)CC1` [SB-236687], the potency estimated from few doses was 341 nM with CSNK1A1; 30.3 nM in the assay on CSNK1D (compound concentrations: 100 nM and 1000 nM (sheet 'Samples'), CATDS: 0.13245154437339501); 66.2 nM with CSNK1E (compound concentrations: 100 nM and 1000 nM (sheet 'Samples'), CATDS: 9.7404692081277694E-2); 79 nM in the assay on MAPK10 (CATDS: 9.1300875893450595E-2); 122 nM with MAPK11; 6.98 nM in the assay on MAPK14 (compound concentrations: 100 nM and 1000 nM (sheet 'Samples'), CATDS: 0.23867511815935299). Besides, the potency estimated from few doses with MAPK8 is 1080 nM; in the assay on MAPK9 (CATDS: 8.0964581891509499E-2), 112 nM; in the assay on NLK it was 127 nM; in the assay with RIPK2, 196 nM; in the assay on RIPK3, 1330 nM.
On to `CCc1cccc(NC(=O)Nc2ccc(Oc3ccc4nc(NC(=O)OC)[nH]c4c3)cc2)c1` [GW673715X], for which the potency estimated from few doses with CSNK1D (compound concentrations: 100 nM and 1000 nM (sheet 'Samples'), CATDS: 0.27728092810056698) is 739 nM; with CSNK1E (compound concentrations: 100 nM and 1000 nM (sheet 'Samples'), CATDS: 0.214439081495093), 1270 nM; in the assay with MAPK14 (compound concentrations: 100 nM and 1000 nM (sheet 'Samples'), CATDS: 0.234253056752116), 1030 nM; in the assay with MAPKAPK2, 685 nM.
Consider `FC(F)(F)c1cccc(Nc2nccc(-c3cnn4nc(-c5ccccc5)ccc34)n2)c1` [GW819077X], for which the potency estimated from few doses with CLK2 is 960 nM.
As for `COc1cc2c(cc1Nc1nc(Nc3ccsc3C(N)=O)c3cc[nH]c3n1)N(C(=O)CN(C)C)CCC2(C)C` [GSK2163632A], the potency estimated from few doses with CLK4 is 1180 nM; with CSNK2A1;CSNK2A3 it was 1950 nM; with FER, 82.7 nM; in the assay on FES, 212 nM; with GRK6 it was 2050 nM; with IGF1R, 22 nM. Besides, the potency estimated from few doses in the assay with INSR is 6.22 nM; in the assay on PIM1, 647 nM; in the assay with PIM2, 1920 nM; in the assay with TNK1, 599 nM.
Consider `CCCCc1nn2ncccc2c1-c1ccnc(NC2CC2)n1` [GW684374X], for which the potency estimated from few doses was 702 nM in the assay with CSNK1D (compound concentrations: 100 nM and 1000 nM (sheet 'Samples'), CATDS: 0.183460166751924); 1590 nM in the assay with CSNK1E (compound concentrations: 100 nM and 1000 nM (sheet 'Samples'), CATDS: 0.13214440190412699); 1370 nM with MAPK10 (CATDS: 0.138963906660688); 1960 nM in the assay on MAPK9 (CATDS: 0.12372123914536701); 655 nM with NQO2; 178 nM in the assay with PIK3CD.
Turning to `Fc1ccc(-c2ncn(C3CCNCC3)c2-c2ccnc(Oc3ccc(Oc4ccccc4)cc3)n2)cc1` [SB-245392], the potency estimated from few doses with CSNK1D (setting [1]) is 616 nM; with CSNK1E (setting [1]), 1200 nM; with IARS, 2110 nM; with MAPK14 (setting [1]) it was 571 nM; in the assay on NQO1, 1710 nM.
